# Data: PubChem BioAssay
# The source made the active and inactive calls.
# Columns and labels:
# [1] = molecular target: NADPH oxidase 5 (Homo sapiens) (UniProt Q96PH1); experiment: compounds shifting NOX5 Amplex Red fluorescence – cell-based, HEK293-NOX5, NOX inhibitor project, primary screen (AID 1161); conditions: HEK293-NOX5, ionomycin, 45 min, higher = more signal
# [2] = compound effects on lung adenocarcinoma cell viability – A549, calcein-AM fluorescence, 48 h, basal, profiling panel (AID 1162); conditions: higher = more signal; note: test concentration not given here
# [3] = compound effects on differentiated 3T3-L1 adipocyte viability – cell-based, 3T3-L1 adipocytes, calcein-AM fluorescence, 48 h, basal, profiling panel (AID 1163); conditions: 3T3-L1 adipocytes viability, higher = more signal; note: test concentration not given here
# [4] = compound effects on hepatocellular carcinoma cell viability – HepG2, calcein-AM fluorescence, 48 h, basal, profiling panel (AID 1164); conditions: higher = more signal; note: test concentration not given here
# [5] = compound effects on multiple myeloma cell viability – MM1S, calcein-AM fluorescence, 48 h, basal, profiling panel (AID 1165); conditions: higher = more signal; note: test concentration not given here
# [6] = calcein-AM signal in unstimulated myeloma cells – cell-based, calcein-AM fluorescence, 48 h, PK04 Diversity Set, profiling panel (AID 1166); conditions: RPMI8226 myeloma viability, higher = more signal;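 note: cells grown under basal conditions without added stimulus; test concentration not given here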
# [7] = JC-1 mitochondrial signal, unstimulated HepG2 cells – cell-based, JC-1 fluorescence, 24 h, 100 nL compound, profiling panel (AID 1167); conditions: HepG2 mitochondrial potential, higher = more signal; note: test concentration not given here
# [8] = JC-1 mitochondrial signal, unstimulated adipocytes – cell-based, JC-1 fluorescence, 3T3-L1 adipocytes, 24 h, 100 nL compound, profiling panel (AID 1168); conditions: JC-1 mitochondrial fluorescence, higher = more signal, called active from +8 up or from −8 down; note: test concentration not given here
# [9] = JC-1 mitochondrial signal, unstimulated myeloma cells – cell-based, JC-1 fluorescence, RPMI8226, 24 h, 100 nL compound, profiling panel (AID 1169); conditions: JC-1 mitochondrial potential fluorescence, higher = more signal; note: test concentration not given here
# [10] = JC-1 mitochondrial signal, unstimulated MM1S myeloma – cell-based, JC-1 fluorescence, 24 h, 100 nL compound, profiling panel (AID 1170); conditions: MM1S mitochondrial potential, higher = more signal; note: test concentration not given here
# [11] = resazurin metabolic signal in A549 cells – cell-based, resazurin fluorescence, 24 h, PK04 Diversity Set, profiling panel (AID 1171); conditions: A549 viability, higher = more signal, called active from +8 up or from −8 down; note: test concentration not given here
# [12] = resazurin metabolic signal in HepG2 cells – cell-based, resazurin fluorescence, 24 h, PK04 Diversity Set, profiling panel (AID 1172); conditions: HepG2 viability, higher = more signal; note: test concentration not given here
# [13] = budding yeast growth changes without added modifier – OD600, strain BY4716, 24 h, basal condition, primary screen (AID 1173); conditions: S. cerevisiae BY4716 growth, OD600, 24 h; higher = more signal, called active from +8 up or from −8 down
# [14] = viability profiling in MM1S myeloma cells – cell-based, resazurin fluorescence, basal, 24 h, PK04 Diversity Set, profiling panel (AID 1174); conditions: higher = more signal, called active from +8 up or from −8 down; note: test concentration not given here
# [15] = molecular target: Dihydroorotate dehydrogenase (quinone), mitochondrial (Plasmodium falciparum (isolate 3D7)) (UniProt Q08210); experiment: inhibition of P. falciparum DHODH – biochemical, C-terminal His tag, absorbance 600 nm, primary screen (AID 1175); conditions: PfDHODH enzyme, DCIP absorbance 600 nm; higher = more signal, called active from +8 up or from −8 down;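 note: recombinant parasite enzyme with a five histidine tag at its C terminus; test concentration not given here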
# Chain of Dihydroorotate dehydrogenase (quinone), mitochondrial (Plasmodium falciparum (isolate 3D7)) (Q08210 whole entry, looked up): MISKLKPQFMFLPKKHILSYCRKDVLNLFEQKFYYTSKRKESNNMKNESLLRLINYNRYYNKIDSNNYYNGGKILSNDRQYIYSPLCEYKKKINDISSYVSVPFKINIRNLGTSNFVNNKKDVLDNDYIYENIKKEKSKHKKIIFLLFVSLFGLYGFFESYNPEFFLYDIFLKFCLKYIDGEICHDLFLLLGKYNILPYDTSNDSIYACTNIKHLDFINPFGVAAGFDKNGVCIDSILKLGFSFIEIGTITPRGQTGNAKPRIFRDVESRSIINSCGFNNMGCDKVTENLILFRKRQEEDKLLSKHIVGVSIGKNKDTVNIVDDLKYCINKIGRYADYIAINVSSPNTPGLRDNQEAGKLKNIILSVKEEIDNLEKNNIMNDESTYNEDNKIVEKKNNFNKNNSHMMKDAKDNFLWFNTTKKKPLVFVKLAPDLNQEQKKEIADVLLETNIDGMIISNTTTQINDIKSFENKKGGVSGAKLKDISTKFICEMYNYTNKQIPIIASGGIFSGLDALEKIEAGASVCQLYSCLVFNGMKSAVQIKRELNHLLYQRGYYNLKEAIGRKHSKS
# [16] = growth modulation of vineyard yeast isolate – strain RM11-1a, OD600, basal, 24 h, primary screen (AID 1177);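 note: cultures grown under basal conditions with no added stressor; test concentration not given here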; conditions: S. cerevisiae RM11-1a growth, OD600, 24 h; higher = more signal, called active from +8 up or from −8 down
# [17] = growth of efflux-deficient E. coli DRC39 – strain DRC39, OD650, 24 h, E. coli filamentation inducers, primary screen (AID 1178);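 note: growth measured as culture turbidity by optical density at 650 nm; test concentration not given here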; conditions: E. coli DRC39 acrAB, higher = more signal, called active from +8 up or from −8 down
# [18] = growth of efflux-deficient E. coli DRC39 – strain DRC39, OD650, 48 h, E. coli filamentation inducers, primary screen (AID 1179);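 note: screen aims at cell division blockers that make cells filament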; conditions: E. coli DRC39 delta-acrAB growth, higher = more signal, called active from +8 up or from −8 down
# [19] = viability profiling in RPMI8226 myeloma cells – cell-based, resazurin fluorescence, basal, 24 h, PK04 Diversity Set, profiling panel (AID 1180); conditions: higher = more signal;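 note: RPMI8826 multiple myeloma cell line at 5000 cells per well; test concentration not given here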
# [20] = molecular target: E3 ubiquitin-protein ligase XIAP (Homo sapiens) (UniProt P98170); experiment: small molecules binding XIAP protein – biophysical, small-molecule microarray, fluorescence 635 nm, primary screen (AID 1181); conditions: higher = more signal;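 note: score merges 667 nm emission and signal to noise over triplicate slides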
# Chain of E3 ubiquitin-protein ligase XIAP (Homo sapiens) (P98170 whole entry, looked up): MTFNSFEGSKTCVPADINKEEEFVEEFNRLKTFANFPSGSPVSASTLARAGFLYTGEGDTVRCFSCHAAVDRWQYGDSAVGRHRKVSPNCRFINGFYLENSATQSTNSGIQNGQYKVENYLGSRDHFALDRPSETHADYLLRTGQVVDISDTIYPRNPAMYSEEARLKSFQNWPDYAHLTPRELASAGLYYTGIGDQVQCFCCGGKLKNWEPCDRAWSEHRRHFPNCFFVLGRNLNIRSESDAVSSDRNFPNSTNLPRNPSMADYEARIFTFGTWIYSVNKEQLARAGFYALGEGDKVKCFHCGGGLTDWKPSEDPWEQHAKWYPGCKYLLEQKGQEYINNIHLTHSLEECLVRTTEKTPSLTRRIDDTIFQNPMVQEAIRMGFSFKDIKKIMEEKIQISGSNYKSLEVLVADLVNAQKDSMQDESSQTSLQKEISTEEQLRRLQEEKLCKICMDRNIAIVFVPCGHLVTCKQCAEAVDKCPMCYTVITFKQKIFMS
# Chain of NADPH oxidase 5 (Homo sapiens) (Q96PH1 whole entry, looked up): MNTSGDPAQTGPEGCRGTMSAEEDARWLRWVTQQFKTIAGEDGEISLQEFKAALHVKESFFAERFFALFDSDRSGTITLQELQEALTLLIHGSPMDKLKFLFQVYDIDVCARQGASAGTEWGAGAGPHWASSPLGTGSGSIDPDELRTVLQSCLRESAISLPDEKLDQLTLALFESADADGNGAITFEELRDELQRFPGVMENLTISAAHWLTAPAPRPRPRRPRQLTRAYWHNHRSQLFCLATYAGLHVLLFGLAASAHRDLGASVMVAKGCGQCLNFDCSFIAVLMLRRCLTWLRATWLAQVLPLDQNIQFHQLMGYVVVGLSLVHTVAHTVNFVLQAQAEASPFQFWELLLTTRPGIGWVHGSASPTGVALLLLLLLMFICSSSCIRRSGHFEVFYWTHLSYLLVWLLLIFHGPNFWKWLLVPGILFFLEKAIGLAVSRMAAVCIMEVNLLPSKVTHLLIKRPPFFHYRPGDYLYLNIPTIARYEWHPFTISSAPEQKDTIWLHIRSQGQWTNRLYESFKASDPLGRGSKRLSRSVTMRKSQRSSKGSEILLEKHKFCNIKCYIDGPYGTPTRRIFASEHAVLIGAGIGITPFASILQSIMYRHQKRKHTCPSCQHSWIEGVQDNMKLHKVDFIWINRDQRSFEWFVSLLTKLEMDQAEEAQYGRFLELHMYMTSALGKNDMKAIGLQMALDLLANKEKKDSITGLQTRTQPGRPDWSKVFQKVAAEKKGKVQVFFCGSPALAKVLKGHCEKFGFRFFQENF
Structure (SMILES),z-score [1],z-score [2],z-score [3],z-score [4],z-score [5],z-score [6],z-score [7],z-score [8],z-score [9],z-score [10],z-score [11],z-score [12],z-score [13],z-score [14],composite z-score [15],z-score [16],z-score [17],z-score [18],z-score [19],composite z-score [20]
CCCNC(=O)[C@@]1(Sc2ccc(C)cc2)CC(=O)N(Cc2cc(C(F)(F)F)cc(C(F)(F)F)c2)[C@@H]1c1ccc(CO)cc1I,1.37,2.5,0.66,1.28,-2.53,-1.3,0.848,1.18 (inactive),-0.649,-1.24,0.0086 (inactive),1.05,-5.79 (inactive),-1.68 (inactive),-0.684 (inactive),-5 (inactive),0.961 (inactive),1.4 (inactive),-1.55,-0.0925
C=CCNC(=O)[C@H]1[C@@H]2C(=O)O[C@@H](c3ccccc3)[C@@H](c3ccccc3)N2[C@@H](c2ccccc2OCCO)[C@]12C(=O)N(C(=O)OCCOC)c1ccc(C#CCCO)cc12,1.01,0.822,0.674,-0.123,-2.04,-1.42,0.534,0.825 (inactive),-0.847,-0.665,0.659 (inactive),-0.156,0.799 (inactive),0.287 (inactive),-0.409 (inactive),1.57 (inactive),0.488 (inactive),0.985 (inactive),-0.0311,0.355
C=CCOC(=O)[C@H]1[C@@H]2C(=O)O[C@@H](c3ccccc3)[C@@H](c3ccccc3)N2[C@@H](c2ccc(OCCOC(=O)[C@H]3C[C@H]4C(=O)N5CCC[C@H]5C(=O)N4[C@H]3c3cccc(OCCO)c3)cc2)[C@]12C(=O)Nc1ccccc12,1.43,0.552,1.19,-0.588,-1.73,0.791,-0.558,0.569 (inactive),-0.585,-0.673,0.601 (inactive),0.0928,0.22 (inactive),1.26 (inactive),0.493 (inactive),1.16 (inactive),0.971 (inactive),0.184 (inactive),1.37,0.298
CC(C)(C)OC(=O)CC[C@]1(C(=O)NCc2ccccc2)COC(c2ccc(OCCCO)cc2)=N1,-1.01,0.661,0.978,-0.346,0.614,0.554,-0.0474,0.186 (inactive),-0.291,0.931,1.72 (inactive),0.931,-1.67 (inactive),1.65 (inactive),-1.28 (inactive),-1.23 (inactive),1.38 (inactive),0.233 (inactive),1.57,0.141
COc1ccc(/C=C/C(=O)c2cccc(OCC(=O)OC(C)(C)C)c2)cc1,-3.7,0.764,0.934,0.158,-2.97,-2.67,0.528,0.342 (inactive),-0.702,0.656,1.26 (inactive),0.163,-1.39 (inactive),1.11 (inactive),0.131 (inactive),-0.428 (inactive),0.4 (inactive),0.0785 (inactive),1.76,0.0374
COCCOC(=O)N1C(=O)[C@@]2(c3cc(C#CC4(O)CCCCCC4)ccc31)[C@H](c1ccccc1OCCO)N1[C@H](c3ccccc3)[C@H](c3ccccc3)OC(=O)[C@H]1[C@@H]2C(=O)Nc1nc2ccccc2s1,0.339,-0.997,1.65,-0.133,-2.71,-4.28,-2.52,1.52 (inactive),-1.14,-0.807,0.611 (inactive),0.189,1.15 (inactive),-0.326 (inactive),0.764 (inactive),2.77 (inactive),-0.0438 (inactive),0.61 (inactive),-0.346,-0.0765
COc1ccc([Si](C)(C)[C@@H]2[C@@H](CCn3cc([C@H](O)c4ccccc4)nn3)O[C@]3(C(=O)N(C)c4c(Br)cc(C)cc43)[C@H]2C)cc1,0.231,-1.72,1.49,-4.5,-2.72,-4.42,-1.11,2.39 (inactive),-1.06,-1.2,-2.49 (inactive),-3.66,-1.39 (inactive),-8.35 (active),-0.973 (inactive),-2.42 (inactive),2.5 (inactive),2.83 (inactive),-6.23,0.382
C=CCC(OC(C)=O)[C@@H]1[C@@H](N(Cc2ccc(-c3cccc(C(F)(F)F)c3)o2)C(=O)c2ccc(-c3ccccc3)cc2)c2cc(OCCCO)ccc2N1C(=O)Cc1ccc(OC)cc1 (stereo not given in full),2.21,0.161,0.935,1.29,1.18,0.72,3.72,0.0243 (inactive),-0.598,1.36,0.797 (inactive),0.421,0.0438 (inactive),1.29 (inactive),0.0258 (inactive),-0.93 (inactive),1.98 (inactive),1.21 (inactive),1.32,-0.0525
